Laboratory results reported in PubChem BioAssay AID1159580 (chemical genetic matrix, 2015).
Hit rate of the full screen: of about 5,500 compounds, about 2,000 (36%) were called active. Inconclusive results (about 18%) are left out. The list shows a part of the results. Values without a mark were called inactive. No stated cut-off is given here; in the data, active means normalized growth mostly below about 0.91 (no sharp cut-off); inconclusive means no clear call, values can overlap the other calls; inactive means mostly above about 0.92.

Assay: chemical genetic growth profiling, strain panel (AID 1159580);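 further: tested at 20 µM; growth read once vehicle control cultures reached saturation at 30 °C; 1 = growth at the plate median or of vehicle wells; lower values mean less growth of the strain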
Details: S. cerevisiae deletion strains, growth OD

## CC12CCC(O)CC1CCc1ccccc12 (configuration not stated)
Locus YAL021C, strain ccr4, active compounds read low
  normalized growth: 0.993
Locus YAL026C, strain drs2, active compounds read low
  normalized growth: 0.972
Locus YAL030W, strain snc1, active compounds read low
  normalized growth: 0.982
Locus YBL061C, strain skt5, active compounds read low
  normalized growth: 0.967
Locus YBR009C, strain hhf1, active compounds read low
  normalized growth: 0.932
Locus YBR023C, strain chs3, active compounds read low
  normalized growth: 0.967
Locus YBR171W, strain sec66, active compounds read low
  normalized growth: 0.938
Locus YBR231C, strain swc5, active compounds read low
  normalized growth: 0.998
Locus YBR279W, strain paf1, active compounds read low
  normalized growth: 0.981
Locus YCL011C, strain gbp2, active compounds read low
  normalized growth: 0.981
Locus YCL016C, strain dcc1, active compounds read low
  normalized growth: 0.977
Locus YCL061C, strain MRC1, active compounds read low
  normalized growth: 0.967
Locus YCL069W, strain vba3, active compounds read low
  normalized growth: 0.974
Locus YCR088W, strain abp1, active compounds read low
  normalized growth: 0.978
Locus YDL005C, strain med2, active compounds read low
  normalized growth: 0.97
Locus YDL040C, strain nat1, active compounds read low
  normalized growth: 0.979
Locus YDR001C, strain nth1, active compounds read low
  normalized growth: 0.971
Locus YDR069C, strain doa4, active compounds read low
  normalized growth: 0.984
Locus YDR137W, strain rgp1, active compounds read low
  normalized growth: 0.871
Locus YDR159W, strain sac3, active compounds read low
  normalized growth: 0.936
Locus YDR195W, strain ref2
  normalized growth: 1
Locus YDR297W, strain sur2, active compounds read low
  normalized growth: 0.971
Locus YDR334W, strain swr1, active compounds read low
  normalized growth: 0.989
Locus YDR335W, strain msn5, active compounds read low
  normalized growth: 0.972
Locus YDR392W, strain spt3, active compounds read low
  normalized growth: 0.634 (active)
Locus YEL003W, strain gim4, active compounds read low
  normalized growth: 0.96
Locus YEL037C, strain rad23, active compounds read low
  normalized growth: 0.98
Locus YEL061C, strain CIN8 (second series), active compounds read low
  normalized growth: 0.964
Locus YER015W, strain faa2, active compounds read low
  normalized growth: 0.983
Locus YER016W, strain bim1, active compounds read low
  normalized growth: 0.969
Locus YER111C, strain swi4, active compounds read low
  normalized growth: 0.96
Locus YER155C, strain BEM2 (second series), active compounds read low
  normalized growth: 0.944
Locus YFR010W, strain ubp6, active compounds read low
  normalized growth: 0.979
Locus YGL167C, strain pmr1, active compounds read low
  normalized growth: 0.962
Locus YGL173C, strain kem1, active compounds read low
  normalized growth: 0.957
Locus YGL227W, strain vid30, active compounds read low
  normalized growth: 0.961
Locus YGL240W, strain doc1, active compounds read low
  normalized growth: 0.901
Locus YGL253W, strain hxk2, active compounds read low
  normalized growth: 0.969
Locus YHR013C, strain ard1, active compounds read low
  normalized growth: 0.974
Locus YHR027C, strain rpn1, active compounds read low
  normalized growth: 0.991
Locus YHR142W, strain chs7, active compounds read low
  normalized growth: 0.973
Locus YJL092W, strain hpr5, active compounds read low
  normalized growth: 0.983
Locus YJL095W, strain BCK1 (second series), active compounds read low
  normalized growth: 0.99
Locus YJL115W, strain asf1, active compounds read low
  normalized growth: 0.977
Locus YJL129C, strain trk1, active compounds read low
  normalized growth: 0.92
Locus YJL154C, strain vps35, active compounds read low
  normalized growth: 0.99
Locus YJL164C, strain tpk1, active compounds read low
  normalized growth: 0.968
Locus YJL166W, strain qcr8, active compounds read low
  normalized growth: 0.946
Locus YJL187C, strain SWE1, active compounds read low
  normalized growth: 0.971
Locus YKL160W, strain elf1, active compounds read low
  normalized growth: 0.993
Locus YKR026C, strain gcn3, active compounds read low
  normalized growth: 0.954
Locus YKR091W, strain srl3, active compounds read low
  normalized growth: 0.969
Locus YLL001W, strain dnm1, active compounds read low
  normalized growth: 0.991
Locus YLL026W, active compounds read low
  normalized growth: 0.982
Locus YLL041C, strain sdh2, active compounds read low
  normalized growth: 0.974
Locus YLR027C, strain aat2, active compounds read low
  normalized growth: 0.984
Locus YLR221C, strain rsa3, active compounds read low
  normalized growth: 0.98
Locus YLR258W, strain gsy2, active compounds read low
  normalized growth: 0.968
Locus YLR262C, strain YPT6 (second series), active compounds read low
  normalized growth: 0.826 (active)
Locus YLR320W, strain mms22, active compounds read low
  normalized growth: 0.906
Locus YLR342W, strain FKS1, active compounds read low
  normalized growth: 0.965
Locus YLR357W, strain rsc2, active compounds read low
  normalized growth: 0.935
Locus YLR370C, strain arc18, active compounds read low
  normalized growth: 0.969
Locus YLR384C, strain iki3, active compounds read low
  normalized growth: 0.993
Locus YML120C, strain ndi1, active compounds read low
  normalized growth: 0.955
Locus YMR058W, strain fet3, active compounds read low
  normalized growth: 0.97
Locus YMR125W, strain sto1, active compounds read low
  normalized growth: 1
Locus YMR129W, active compounds read low
  normalized growth: 0.961
Locus YMR205C, strain PFK2, active compounds read low
  normalized growth: 0.902
Locus YMR231W, strain pep5, active compounds read low
  normalized growth: 0.988
Locus YNL071W, strain lat1, active compounds read low
  normalized growth: 0.959
Locus YNL209W, strain ssb2, active compounds read low
  normalized growth: 0.988
Locus YNL248C, strain rpa49, active compounds read low
  normalized growth: 0.985
Locus YNL322C, strain KRE1 (second series), active compounds read low
  normalized growth: 0.959
Locus YNR049C, strain mso1, active compounds read low
  normalized growth: 0.971
Locus YOR001W, strain rrp6, active compounds read low
  normalized growth: 0.967
Locus YOR070C, strain gyp1, active compounds read low
  normalized growth: 0.973
Locus YOR080W, strain dia2, active compounds read low
  normalized growth: 0.968
Locus YOR083W, strain WHI5, active compounds read low
  normalized growth: 0.99
Locus YOR106W, strain vam3, active compounds read low
  normalized growth: 0.966
Locus YOR265W, strain rbl2, active compounds read low
  normalized growth: 0.992
Locus YOR270C, strain vph1, active compounds read low
  normalized growth: 0.94
Locus YOR290C, strain snf2, active compounds read low
  normalized growth: 0.898
Locus YPL051W, strain arl3, active compounds read low
  normalized growth: 0.986
Locus YPL078C, strain atp4, active compounds read low
  normalized growth: 0.973
Locus YPL106C, strain sse1, active compounds read low
  normalized growth: 1.01
Locus YPL240C, strain hsp82, active compounds read low
  normalized growth: 0.991
